# Reference: PubChem BioAssay
# Values joined by “and” are separate entries in the source; they are usually repeats but may differ in a detail not shown here. Equal values may be shown once. Active and inactive are the calls of the source.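 Rule for the calls, unless noted: active = thallium flux through the channel raised or lowered by more than 3 SD from vehicle-only wells, actives on both sides; inactive = the rest.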
# Key:
# [1] = P. berghei load reduction in hepatocytes – cell-based, HepG2, luciferase luminescence, HepG2 viability, primary screen (AID 624349; in the data active = parasite load remaining mostly below about 12%, no sharp cut-off; inactive = mostly above about 10%;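 note: 100% = mean of DMSO negative control wells on the same plate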); details: P. berghei liver stage in HepG2, luciferase luminescence, concentration not given here; parasite load remaining: stronger effect = lower value; viability: measured here: HepG2 viability without parasites
# [2] = signal quenchers or enhancers, Cy5 substrate/SSB – biochemical, NIH Clinical Collection, E. coli SSB, artefact control for HCV NS3 helicase inhibitor project (AID 743268; call rule not given here); details: Cy5-oligo bound E. coli SSB, fluorescence interference
# [3] = test system: Hepatitis C virus NS3 helicase; test: blockers of NS3h binding to DNA – biochemical, fluorescence polarization, NIH Clinical Collection, primary screen (AID 743270; call rule not given here); details: NS3 helicase binding to Cy5-dT15 DNA, stronger effect = higher value, concentration not given here
# [4] = target: Single-stranded DNA-binding protein (Escherichia coli (strain K12)) (UniProt P0AGE0); test: SSB-ssDNA binding inhibitors – biochemical, fluorescence polarization, NIH Clinical Collection, counter-screen for HCV NS3 helicase inhibitor project (AID 743271; in the data active = inhibition above about 28%); details: E. coli SSB-DNA binding, stronger effect = higher value, concentration not given here
# [5] = compounds distorting NS3 helicase fluorescence signal – biochemical, NIH Clinical Collection, artefact control for HCV NS3 helicase inhibitor project (AID 743272; call rule not given here;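 note: HCV NS3 helicase with a Cy5 labelled single stranded DNA probe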); details: fluorescence interference counterscreen, HCV NS3 helicase assay; stronger effect = lower value
# [6] = viability loss with induced miR-34 in A549 – imaging, A549 dox-inducible miR-34, nuclei and caspase counts, primary screen (AID 1347080;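 active = compounds whose cell count with miR-34 switched on is under 0.7 times the count with it off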); details: A549 miR-34 inducible, Hoechst nuclei count, 48 h
# F380Y = test: BK channel mutant inhibitors and activators – cell-based, U2OS BacMam, thallium flux, beta subunits, selectivity assay, profiling panel (AID 1259406); details: U2OS BacMam BK variants, at 30 µM;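 note: initial slope of Thallos dye fluorescence rise after thallium is added; log ratio against the mean of 0.3% DMSO vehicle wells on the same plate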
# F380Y/beta1 = test: as above; details: U2OS BacMam BK variants, at 30 µM
# F380Y/beta2Delta = test: as above; details: U2OS BacMam BK variants, at 30 µM
# F380Y/beta4 = test: as above; details: U2OS BacMam BK variants, at 30 µM
# [7] = target: Calcium-activated potassium channel subunit alpha-1 (Homo sapiens) + Leucine-rich repeat-containing protein 26 (Homo sapiens) (UniProt Q12791+Q2I0M4); test: as above; details: U2OS BacMam BK variants, F380Y/Slo1WT/gamma1, at 30 µM
# R275C = test: as above; details: U2OS BacMam BK variants, at 30 µM
# R275C/beta1 = test: as above; details: U2OS BacMam BK variants, at 30 µM
# R275C/beta2Delta = test: as above; details: U2OS BacMam BK variants, at 30 µM
# R275C/Slo1WT/beta2 = test: as above; details: U2OS BacMam BK variants, at 30 µM
# [8] = test system: Neuropilin-2 / VEGF-C interaction (human); test: small molecules blocking Neuropilin-2/VEGF-C interaction – biochemical, microplate binding format, z-score (AID 743281; call rule not given here); details: microplate NRP2/VEGF-C binding assay; stronger effect = lower value
# [9] = modulation of C. elegans fzo-1 (AID 1259413; call rule not given here;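 note: fzo-1 mutant C. elegans worms in liquid wells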); details: C. elegans fzo-1 modulator screen, mean read-out; stronger effect = higher value
# [10] = galactose survival enhancers in mitochondrial complex I cybrids – cell-based, galactose medium, ATP luminescence, primary screen (AID 1645843;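 active = z-score of at least 1.8 in each of two replicates, scored against plate mean and spread of sample wells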;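 note: positive z means more ATP and so rescue of galactose-driven cybrid death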); details: complex I mutant cybrid cells, 72 h, stronger effect = higher value
# [11] = measured here: relative caspase fold change +Dox/-Dox
# [12] = measured here: total cells with miR-34 induction, stronger effect = lower value
# [13] = measured here: total cells without miR-34 induction
# [14] = stronger effect = lower value, cell number ratio, induced over uninduced
# Sequence of Calcium-activated potassium channel subunit alpha-1 (Homo sapiens) + Leucine-rich repeat-containing protein 26 (Homo sapiens) (Q2I0M4 whole entry, looked up, one chain of several): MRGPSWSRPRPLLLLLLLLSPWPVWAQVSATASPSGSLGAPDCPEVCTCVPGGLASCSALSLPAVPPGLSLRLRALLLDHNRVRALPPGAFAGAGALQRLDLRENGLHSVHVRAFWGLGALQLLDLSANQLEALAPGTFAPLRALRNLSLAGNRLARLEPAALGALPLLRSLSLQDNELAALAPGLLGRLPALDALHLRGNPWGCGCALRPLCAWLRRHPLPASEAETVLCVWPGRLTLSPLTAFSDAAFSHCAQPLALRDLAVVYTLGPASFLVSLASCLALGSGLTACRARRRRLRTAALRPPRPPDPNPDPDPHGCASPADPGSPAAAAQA
smiles,measurement,setting,value
C[C@]12CC[C@H]3[C@@H](CCC4=CC(=O)CC[C@@H]43)[C@@H]1CC[C@@H]2O,parasite load remaining,[1],113% (inactive) and 109% (inactive)
same,viability,[1],73.7% and 87.5%
same,fluorescence ratio,[2],1 (inactive)
same,inhibition,[3],-4.36% (inactive)
same,inhibition,[4],-0.87% (inactive)
same,fluorescence ratio,[5],0.98 (inactive)
same,fold change,[6]; stronger effect = lower value,0.927 (inactive)
same,fold change,[6]; [11],1.32
same,cell count,[6]; [12],8170
same,cell count,[6]; [13],8800
same,log fold change Tl+ flux,F380Y,0.0331 (inactive)
same,log fold change Tl+ flux,F380Y/beta1,0.000378 (inactive)
same,log fold change Tl+ flux,F380Y/beta2Delta,0.0141 (inactive)
same,log fold change Tl+ flux,F380Y/beta4,0.0107 (inactive)
same,log fold change Tl+ flux,[7],0.0229 (inactive)
same,log fold change Tl+ flux,R275C,-0.0315 (inactive)
same,log fold change Tl+ flux,R275C/beta1,0.00735 (inactive)
same,log fold change Tl+ flux,R275C/beta2Delta,-0.0135 (inactive)
same,log fold change Tl+ flux,R275C/Slo1WT/beta2,-0.0416 (inactive)
CN1CC[C@]2(c3cccc(O)c3)Cc3nc4ccccc4cc3C[C@H]2C1,parasite load remaining,[1],54.3% (inactive)
same,viability,[1],65.5%
same,fluorescence ratio,[2],0.96 (inactive)
same,inhibition,[3],-8.08% (inactive)
same,inhibition,[4],-1.97% (inactive)
same,fluorescence ratio,[5],0.98 (inactive)
same,z-score,[8],-0.954 (inactive)
same,mean signal,[9],226 (inactive)
C[C@]12CCC(=O)C[C@@H]1CC[C@@H]1[C@@H]2CC[C@@]2(C)[C@H]1CC[C@]2(C)O,parasite load remaining,[1],79.1% (inactive)
same,viability,[1],70.4%
same,fluorescence ratio,[2],1.04 (inactive)
same,inhibition,[3],-0.4% (inactive)
same,inhibition,[4],-3.18% (inactive)
same,fluorescence ratio,[5],0.92 (inactive)
same,log fold change Tl+ flux,F380Y,0.00819 (inactive)
same,log fold change Tl+ flux,F380Y/beta1,-0.00468 (inactive)
same,log fold change Tl+ flux,F380Y/beta2Delta,0.0319 (inactive)
same,log fold change Tl+ flux,F380Y/beta4,0.0289 (inactive)
same,log fold change Tl+ flux,[7],0.0101 (inactive)
same,log fold change Tl+ flux,R275C,-0.0214 (inactive)
same,log fold change Tl+ flux,R275C/beta1,0.0156 (inactive)
same,log fold change Tl+ flux,R275C/beta2Delta,0.0537 (inactive)
same,log fold change Tl+ flux,R275C/Slo1WT/beta2,0.012 (inactive)
COc1ccc2[nH]cc(C3=CCNCC3)c2c1,parasite load remaining,[1],75.7% (inactive)
same,viability,[1],72.8%
same,fluorescence ratio,[2],0.58 (active)
same,inhibition,[3],-1.09% (inactive)
same,inhibition,[4],5.91% (inactive)
same,fluorescence ratio,[5],0.79 (active)
same,z-score,[8],-1.09 (inactive)
same,mean signal,[9],255 (inactive)
same,fold change,[6]; stronger effect = lower value,0.984 (inactive)
same,fold change,[6]; [14],0.928 (inactive)
same,fold change,[6]; [11],1.1 and 0.779
same,cell count,[6]; [12],6960 and 7660
same,cell count,[6]; [13],7080 and 8260
same,z-score,[10],-1.57 (inactive) and -0.95 (inactive)
same,log fold change Tl+ flux,F380Y,0.0506 (inactive)
same,log fold change Tl+ flux,F380Y/beta1,0.0695 (inactive)
same,log fold change Tl+ flux,F380Y/beta2Delta,0.0281 (inactive)
same,log fold change Tl+ flux,F380Y/beta4,0.0777 (inactive)
same,log fold change Tl+ flux,[7],0.0216 (inactive)
same,log fold change Tl+ flux,R275C,-0.00261 (inactive)
same,log fold change Tl+ flux,R275C/beta1,0.0891 (active)
same,log fold change Tl+ flux,R275C/beta2Delta,0.0216 (inactive)
same,log fold change Tl+ flux,R275C/Slo1WT/beta2,0.242 (active)
NCCc1ccccn1,parasite load remaining,[1],52.1% (inactive)
same,viability,[1],95.2%
same,fluorescence ratio,[2],1 (inactive)
same,inhibition,[3],-1.19% (inactive)
same,inhibition,[4],-1.64% (inactive)
same,fluorescence ratio,[5],1 (inactive)
same,z-score,[8],1.2 (inactive)
same,mean signal,[9],245 (inactive)
same,fold change,[6]; stronger effect = lower value,1.03 (inactive)
same,fold change,[6]; [14],1.05 (inactive)
same,fold change,[6]; [11],1.57 and 1.54
same,cell count,[6]; [12],10400 and 8860
same,cell count,[6]; [13],10100 and 8480
same,z-score,[10],0.8 (inactive) and -0.145 (inactive)
same,log fold change Tl+ flux,F380Y,-0.0264 (inactive)
same,log fold change Tl+ flux,F380Y/beta1,0.0119 (inactive)
same,log fold change Tl+ flux,F380Y/beta2Delta,-0.0265 (inactive)
same,log fold change Tl+ flux,F380Y/beta4,-0.0155 (inactive)
same,log fold change Tl+ flux,[7],0.0303 (inactive)
same,log fold change Tl+ flux,R275C,-0.0283 (inactive)
same,log fold change Tl+ flux,R275C/beta1,-0.0664 (inactive)
same,log fold change Tl+ flux,R275C/beta2Delta,-0.0248 (inactive)
same,log fold change Tl+ flux,R275C/Slo1WT/beta2,-0.0103 (inactive)
COc1ccc2c(c1)C13CCCC[C@@H]1C(C2)N(C)CC3 (some centres not stated),parasite load remaining,[1],74.7% (inactive)
same,viability,[1],74%
same,fluorescence ratio,[2],0.98 (inactive)
same,inhibition,[3],0.4% (inactive)
same,inhibition,[4],2.21% (inactive)
same,fluorescence ratio,[5],0.92 (inactive)
same,z-score,[8],-0.757 (inactive)
same,mean signal,[9],229 (inactive)
Clc1ccc(CON=C(Cn2ccnc2)c2ccc(Cl)cc2Cl)c(Cl)c1,parasite load remaining,[1],2.5% (inactive)
same,viability,[1],54.6%
same,fluorescence ratio,[2],0.95 (inactive)
same,inhibition,[3],13.1% (inactive)
same,inhibition,[4],7.6% (inactive)
same,fluorescence ratio,[5],1 (inactive)
same,fold change,[6]; stronger effect = lower value,1.28 (inactive)
same,fold change,[6]; [11],0.637
same,cell count,[6]; [12],3280
same,cell count,[6]; [13],2560
same,z-score,[10],-1.88 (inactive)
same,log fold change Tl+ flux,F380Y,-0.0332 (inactive)
same,log fold change Tl+ flux,F380Y/beta1,-0.00723 (inactive)
same,log fold change Tl+ flux,F380Y/beta2Delta,-0.00783 (inactive)
same,log fold change Tl+ flux,F380Y/beta4,-0.00465 (inactive)
same,log fold change Tl+ flux,R275C,-0.0645 (inactive)
same,log fold change Tl+ flux,R275C/beta1,0.329 (active)
same,log fold change Tl+ flux,R275C/beta2Delta,-0.0303 (inactive)
same,log fold change Tl+ flux,R275C/Slo1WT/beta2,0.0197 (inactive)
CN1C(=O)CN=C(c2ccccc2)c2cc(Cl)ccc21,parasite load remaining,[1],122% (inactive)
same,viability,[1],81.8%
same,fluorescence ratio,[2],1.03 (inactive)
same,inhibition,[3],-1.98% (inactive)
same,inhibition,[4],0.67% (inactive)
same,fluorescence ratio,[5],1.02 (inactive)
same,z-score,[8],-0.636 (inactive)
same,mean signal,[9],240 (inactive)
same,fold change,[6]; stronger effect = lower value,0.967 (inactive)
same,fold change,[6]; [11],1.74
same,cell count,[6]; [12],9270
same,cell count,[6]; [13],9590
same,z-score,[10],1.09 (inactive)
same,log fold change Tl+ flux,F380Y,0.00227 (inactive)
same,log fold change Tl+ flux,F380Y/beta1,-0.0264 (inactive)
same,log fold change Tl+ flux,F380Y/beta2Delta,0.0204 (inactive)
same,log fold change Tl+ flux,F380Y/beta4,0.0209 (inactive)
same,log fold change Tl+ flux,[7],-0.0437 (inactive)
same,log fold change Tl+ flux,R275C,-0.0487 (inactive)
same,log fold change Tl+ flux,R275C/beta1,-0.07 (inactive)
same,log fold change Tl+ flux,R275C/beta2Delta,-0.0058 (inactive)
same,log fold change Tl+ flux,R275C/Slo1WT/beta2,0.0176 (inactive)
